MITF primary = blocks human microphthalmia-associated transcription factor; O75030; AlphaScreen MITF homodimerization, bead proximity signal; inhibition, % at 2.6 µM; 650,000 tested, 0.91% active; AID 1259374; in the data active = inhibition above about 50%;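 note: 0% = vehicle wells with protein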
FBW7 activator = activators of human E3 ligase FBW7 | AID 1259310 | normalized activity (activation), % at 26.1 µM | 650,000 tested, 0.13% active | Q969H0 | AlphaScreen FBW7–phospho-cyclin E peptide binding, activator screen; in the data active = normalized activity above about 1.9%;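 note: purified mutant Fbw7 with reduced substrate affinity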
GPR151 ag = activators of human GPR151. Q8TDV0. PathHunter beta-arrestin GPR151 cells, luminescence. activation, % at 11.2 µM. 650,000 tested, 1% active. AID 1508602; in the data active = activation above about 4.9%;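 note: 0% = median of compound wells and 100% = cells with positive control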
Target sequence (Q8TDV0 whole entry, looked up): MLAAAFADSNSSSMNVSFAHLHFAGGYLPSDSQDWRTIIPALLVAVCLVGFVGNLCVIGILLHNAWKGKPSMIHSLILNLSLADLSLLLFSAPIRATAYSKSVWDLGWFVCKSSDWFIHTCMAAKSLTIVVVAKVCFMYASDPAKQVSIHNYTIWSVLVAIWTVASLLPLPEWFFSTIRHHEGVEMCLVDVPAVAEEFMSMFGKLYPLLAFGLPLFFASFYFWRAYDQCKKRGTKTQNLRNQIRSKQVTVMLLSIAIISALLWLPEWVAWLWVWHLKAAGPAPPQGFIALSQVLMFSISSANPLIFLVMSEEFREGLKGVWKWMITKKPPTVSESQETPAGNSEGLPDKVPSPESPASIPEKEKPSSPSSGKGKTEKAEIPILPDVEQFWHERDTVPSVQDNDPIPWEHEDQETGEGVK
TEAD-YAP block = TEAD-YAP interaction inhibition | HEK-TIYL cells, TEAD-Gal4/YAP UAS-luciferase luminescence | inhibition, % at 9.12 µM | 640,000 tested, 1.4% active | AID 1259422; in the data active = inhibition above about 32%;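 note: 0% = median of test compound wells and 100% = reference inhibitor wells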
GPR151 confirm = human GPR151 activation, confirmation screen; shares compounds with GPR151 ag; GPR151 PathHunter beta-arrestin cells, luminescence, 90 min; % of EA-reagent control over plate median; activation, % at 11.2 µM; 6,700 tested, under 10 active; AID 1508609;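 active = mean percent activation across replicates above the confirmation screen cutoff of 4.91%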
GPR119 counter = counter-screen for GPR151 activators: effect on human GPR119; shares compounds with GPR151 ag; GPR119 PathHunter beta-arrestin cells, luminescence, 90 min; 0 = compound-well median, 100 = enzyme-acceptor control; activation, % at 11.2 µM; 6,700 tested, 0.3% active;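 active = mean percent activation in the counterscreen above 29.09%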;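 note: counterscreen on off-target GPR119 to flag nonselective hits from the GPR151 activator screen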
* = called active by the depositor; / = no result shown; ! = not confirmed by another sample. A selection: hits, their analogues and other compounds. The true share with any hit is near 3.4%.

SMILES	MITF primary	FBW7 activator	GPR151 ag	TEAD-YAP block	GPR151 confirm	GPR119 counter
Cc1nc(C)c(C(=O)Nc2ccc(C(N)=O)cc2)o1	2	0	0	-10	/	/
COc1ccc(S(=O)(=O)NCCSC(C)(C)C)c(Cl)c1Cl	8	0	8.6*	-3	2	8
Cc1cc(C)cc(N2C(=O)NC(=O)/C(=C\c3ccc(N4CCOCC4)o3)C2=O)c1	9	0	0	6	/	/
COc1ccc(-c2noc(CN3CCN(c4ccc(F)cc4)CC3)n2)c(OC)c1OC	11	0	6.5*	0	0	-9
O=C(Nc1ccc(F)cc1)N1CCN(Cc2nc3ccccc3n2Cc2ccccc2)CC1	3	0	-1	-25	/	/
O=C(CN1CCN(C(=O)c2ccccc2)CC1)Nc1ccc(Br)cn1	13	0	5.6*	-3	0	-2
Cc1ccc([N+](=O)[O-])cc1NC(=O)CN1CCC(n2nnc3cc(F)ccc32)CC1	6	0	0	-1	/	/
Cc1ccc2ccc(C(Nc3ccccn3)c3ccc(F)cc3)c(O)c2n1 (centres undefined)	15	0	-1	20	/	/
O=C(NC(=S)N1CCOCC1)c1cc(-c2ccco2)nc2ccccc12	-4	0	3	3	/	/
N#C/C(=C(/O)COc1ccc([N+](=O)[O-])cc1)c1nnc2n1CCCCC2	-3	0	5.8*	-8	0	-6
O=C(NCc1ccncc1)c1ccc(OC2CCN(C3CCSC3)CC2)cc1 (centres undefined)	-2	0	9.7*	0	0	3
CCCCC1(CCCC)NC(=S)N(c2ccc(C)cc2)N1	15	0	11*	-6	-1	-4
CN1CCN(c2ccc(-c3nc(NCc4ccccc4)c4ncn(-c5ccsc5)c4n3)cc2)CC1	5	0	0	4	/	/
CC(C)NC(=O)C1CCN(C(=O)N2CCOc3ccccc32)CC1	0	0	-1	-4	/	/
CCn1c(CCNC(=O)C(C)(C)C)nc2ccccc21	1	0	6.7*	-8	2	3
CC(C)NC(=O)CCc1nnc2n(Cc3ccc(F)cc3)c(=O)c3ccccc3n12	14	1	8.0*	5	1	12
CCN(CC(=O)NC(C)C)C(=O)C(CCSC)NC(=O)c1cccc(C)c1 (centres undefined)	-9	0	6.3*	3	1	-2
CCSc1nc2sc3c(c2c(=O)n1-c1ccccc1)CCC3	3	0	-2	10	/	/
Cc1c(C(=O)Nc2cccc(Cl)c2)sc2ncnc(N3CCCCC3C)c12 (centres undefined)	-9	0	3	-10	/	/
CCCNC(=O)Cn1cnc2sc(C(=O)Nc3ccc(F)cc3)c(C)c2c1=O	1	0	0	3	/	/
COC(=O)c1sccc1NC(=O)CN1c2cccc3cccc(c23)S1(=O)=O	8	0	1	24	/	/
CN(CCO)Cc1c(C(=O)N2CCc3ccccc3C2)nc2ccc(Cl)cn12	11	0	-1	11	/	/
COc1ccc(CNC(=O)CSc2nnc3sc4ccccc4n23)cc1C(=O)O	5	0	5.5*	4	0	4
Cn1c(=O)oc2cc(S(=O)(=O)NCCN3CCN(c4ccccc4F)CC3)ccc21	14	0	0	1	/	/
CCOC(=O)C1=CN(C)C=C(C(=O)OCC)C1c1ccc(OC)c(OCc2ccccc2)c1	-1	1	7.2*	-4	0	0
SMILES	MITF primary	FBW7 activator	GPR151 ag	TEAD-YAP block	GPR151 confirm	GPR119 counter
Cc1ccnc(SCc2nc3ccccn3c2Br)n1	18	0	15*	-31	-1	-14
Cc1cccc(C2C3=C(CC(C)(C)CC3=O)Nc3c2c(=O)n(C)c(=O)n3C)c1 (centres undefined)	10	0	0	3	/	/
c1ccc(CCN2CCN(c3ccccc3)CC2)cc1	21	0	6.9*	-4	1	4
O=C(NCCN1CCOCC1)C1CCN(c2ccc(NCc3cccnc3)nn2)CC1	4	0	6.1*	9	0	4
COCCCNc1nc(-c2ccccc2F)nc2ccccc12	-32	0	6.3*	11	-1	-14
Cc1ccc(-c2cnc(N3CCC4(CC3)OCCO4)nc2)cc1	3	0	-3	-49	/	/
COc1ccc(N2C(=O)C3C4c5ccccc5C(c5ccccc54)C3(C)C2=O)cc1 (centres undefined)	10	0	0	6	/	/
CCOc1ccccc1C(=O)Nc1ccccc1C(F)(F)F	-10	0	0	10	/	/
Cc1ccc(/C=N/NC(=O)c2cc(Br)ccc2O)o1	6	0	-1	-25	/	/
CC(C)C1C2CCC(C2)C1N (centres undefined)	10	0	5.3*!	0	-1	-11
c1ccc(Cn2cc(-c3ccc(Nc4nccc(-c5cncc(N6CCOCC6)c5)n4)cc3)cn2)cc1	2	0	6.8*	31	1	24
Cc1cccc(Cn2c(SCC(C)C)nc3c2c(=O)[nH]c(=O)n3C)c1	19	1	5.2*	2	0	1
O=S(=O)(NCCSc1nnnn1-c1ccccc1)c1ccccc1	-1	0	8.7*	-3	0	13
COc1cc2[nH]c(=O)n(CCCC(=O)NCc3ccccc3Cl)c(=O)c2cc1OC	0	0	6.8*	-12	1	4
NNC(=O)CCCN1C(=O)c2cccc3cccc(c23)C1=O	0	0	0	1	/	/
COc1cc(C2C(C(=O)OC3CCCC3)=C(C)NC3=C2C(=O)CC(C)(C)C3)cc(Br)c1O (centres undefined)	1	0	-1	-2	/	/
COc1ccccc1N1CCN(C(=O)c2cnc(N3CCN(c4ncccn4)CC3)c3ccccc23)CC1	6	0	5.3*	24	2	14
c1cc(NCCN2CCOCC2)nc(-c2ccc(N3CCOCC3)nc2)n1	11	0	6.1*	6	0	3
O=C(Nc1ccc(S(=O)(=O)NCc2cccnc2)cc1)c1ccccc1Cl	3	0	1	28	/	/
CC12CN3CC(C)(CN(C1)C3c1ccccc1Cl)C2 (centres undefined)	9	0	5.5*	5	-1	-5
O=C(CCc1ccccc1)Nc1ccc2nc(SCC(=O)NC3CCCCC3)sc2c1	-4	0	-1	-9	/	/
COc1ccc(C(=S)N2CCCCC2)cc1OC(=O)c1ccccc1	-1	0	0	-3	/	/
CCN(Cc1ccccc1)C(=O)CSCc1ccccc1	-16	0	2	-32	/	/
CCOc1ccccc1NS(=O)(=O)c1ccc(OC)c(Cl)c1	-5	0	5.5*	2	-1	-4
O=C(CSc1ccc2nnc(-c3cccnc3)n2n1)N1CCCCC1CCn1ccnc1 (centres undefined)	31	1	7.7*	0	1	2

Compound activity deposited in PubChem by The Scripps Research Institute Molecular Screening Center.
